# Experimental data taken from PubChem BioAssay AID2524 (Sanford-Burnham Center for Chemical Genomics, 2010).
# Out of some 330,000 compounds screened, about 540 (0.16%) were called active.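 How the source made its calls: active means activation factor of the enzyme at least 2-fold when tested at 20 µM; inactive means the rest.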 Only a selection was taken, and actives are over-represented in it overall.
# Target: Intestinal-type alkaline phosphatase (Homo sapiens) (UniProt P09923)
# Assay: human IAP activators, primary screen, biochemical, luminescence, uHTS (AID 2524)
# Conditions: purified human IAP, CDP-Star luminescence, 30 min; at 10 µM; stronger effect = higher value; 1 = vehicle-only enzyme, 0 = enzyme-free background
# Chain of Intestinal-type alkaline phosphatase (Homo sapiens) (P09923 whole entry, looked up): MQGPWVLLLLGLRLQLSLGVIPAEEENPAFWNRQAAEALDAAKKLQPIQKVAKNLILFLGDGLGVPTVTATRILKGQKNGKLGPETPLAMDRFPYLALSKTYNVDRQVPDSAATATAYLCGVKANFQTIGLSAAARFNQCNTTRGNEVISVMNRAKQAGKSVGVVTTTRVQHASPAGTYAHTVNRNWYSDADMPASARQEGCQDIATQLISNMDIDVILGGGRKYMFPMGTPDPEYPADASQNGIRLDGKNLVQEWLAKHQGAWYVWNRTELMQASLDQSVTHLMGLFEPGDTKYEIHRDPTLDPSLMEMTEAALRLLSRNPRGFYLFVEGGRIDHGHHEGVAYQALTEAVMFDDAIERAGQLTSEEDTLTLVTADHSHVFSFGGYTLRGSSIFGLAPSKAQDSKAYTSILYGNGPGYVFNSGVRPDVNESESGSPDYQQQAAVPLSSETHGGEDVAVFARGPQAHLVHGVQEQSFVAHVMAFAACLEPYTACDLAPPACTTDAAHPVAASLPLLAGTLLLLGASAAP
row,SMILES,activation factor
1,CCOC(=O)c1sc(NC(=O)CSc2nc(C)cc(C(F)(F)F)n2)c(C#N)c1C,0.888 (inactive)
2,CN(C)C(CNC(=O)c1cccc(C#N)c1)c1ccco1 (centres undefined),0.873 (inactive)
3,CCOC(=O)C1CCN(C(=O)Nc2cccc(OC)c2)CC1,1.01 (inactive)
4,Cc1ccc(C)c(CN2CCC(CNC(=O)Nc3ccc(C)c(F)c3)CC2)c1,1.49 (inactive)
5,COc1ccc(CN2CCC(n3nccc3NC(=O)CCCc3ccccc3)CC2)cc1C,3.92 (active)
6,C=Cn1cc[n+](CC(=O)c2ccc(OC)c(OC)c2)c1,0.894 (inactive)
7,CCC(=O)Nc1ccc(C(=O)NNC(=O)c2ccc(Cl)cc2)cc1,1.31 (inactive)
8,CCOC(=O)C1=NNC2(c3ccc(Cl)cc3)C(=O)N(c3cc(C)cc(C)c3)C(=O)C12 (centres undefined),1.06 (inactive)
9,Cc1c(NC(=O)CN(C)CC(=O)Nc2ccc(F)c(F)c2F)c(=O)n(-c2ccccc2)n1C,2.09 (active)
10,CCC(C(=O)Nc1ccc(C(C)C)cc1)c1ccccc1 (centres undefined),2.92 (active)
11,CCOc1ccc2[nH]c(C(=O)N/N=C/c3cccc(OC)c3OC)cc2c1,0.924 (inactive)
12,CCCc1cc(=O)[nH]c(SCC(=O)Nc2ccc(C(=O)Nc3ccccc3OC)cc2)n1,1.04 (inactive)
13,Cc1ccccc1C(=O)NCC(c1ccco1)N1CCc2ccccc21 (centres undefined),0.802 (inactive)
14,O=C(Nc1ccon1)c1nc[nH]c1C(=O)NCc1ccccc1,2.43 (active)
15,CNC(=O)CN1C(=O)NC(c2ccccc2)(c2ccccc2)C1=O,1.05 (inactive)
16,COc1cc(NC(=O)COC(=O)CSc2ccc3ccccc3c2)c(C)cc1[N+](=O)[O-],1.12 (inactive)
17,COc1ccc(C(=O)NC2CC(C)(C)Cc3c2cnn3-c2ccccc2C)o1 (centres undefined),1.38 (inactive)
18,Cc1cnc(NC(=O)Cn2cnc3c2c(=O)n(C)c(=O)n3C)s1,1 (inactive)
19,Cc1ccc(C)c(NC(=O)c2cc(-c3cc(C)cc(C)c3O)n[nH]2)c1,1.49 (inactive)
20,Cc1cc2c(cc1C)[n+](C)cn2CC(O)COCC1CC=CCC1 (centres undefined),0.897 (inactive)
21,CC(C)(C)OC(=O)NCCCCCNC(=O)c1nc[nH]c1C(=O)NCc1ccccc1,1.26 (inactive)

row,SMILES,activation factor
1,O=C(Nc1ccc(Cl)cc1)c1ccsn1,4.15 (active)
2,CC(C)(C)OC(=O)NCCCCCNC(=O)c1[nH]cnc1C(=O)Nc1nccs1,2.41 (active)
3,CC(=O)Nc1cccc(OCC(=O)/C=C2\N(C)c3ccccc3C2(C)C)c1,0.862 (inactive)
4,Cc1ccc2cc(CCNC(=O)c3c(-c4ccccc4Cl)noc3C)c(=O)[nH]c2c1,0.983 (inactive)
5,O=C(NCc1ccccc1Cl)c1ccc2c(=O)n(CC3CCCO3)c(=S)[nH]c2c1 (centres undefined),0.824 (inactive)
6,O=C(CCCCO)c1ccc(O)c(Cl)c1,1.08 (inactive)
7,Cc1cccc(NS(=O)(=O)c2ccc(C)c(C(N)=O)c2)c1,1.05 (inactive)
8,Oc1ccc(-c2cccc(-c3ccc(O)cc3)c2)cc1,1.01 (inactive)
9,C#CCOCCOCCOCCNc1nc(N2CCN(C(=O)CCCCCCCCCCNC(=O)Cn3cc(CCCCCN)nn3)CC2)nc(N2CCN(C(=O)CCCCCCCCCCNC(=O)[C@H](CO)n3cc(CCCSC)nn3)CC2)n1,0.934 (inactive)
10,Cn1cc(S(=O)(=O)N2CCN(c3ccc(F)cc3)CC2)c(=O)n(C)c1=O,1.04 (inactive)
11,O=C(NCCC1CCCCN1S(=O)(=O)c1ccc(Cl)cc1)C(=O)NCc1ccco1 (centres undefined),1.03 (inactive)
12,COc1ccc(CC(=O)Nc2c3c(nn2-c2cccc(Cl)c2)CS(=O)C3)cc1 (centres undefined),1.09 (inactive)
13,S=c1[nH]cc(-c2ccc(Cl)cc2)n1-c1ccccc1,1.42 (inactive)
14,Cn1c(N)c(C(=O)COC(=O)c2ccccc2NCc2ccco2)c(=O)n(C)c1=O,1.07 (inactive)
15,CC12COC3(C(=O)Nc4ccc(Cl)cn4)CC1CCC32C (centres undefined),0.935 (inactive)
16,O=C(NNC(=S)Nc1ccccc1)c1cccc(S(=O)(=O)N2CCOCC2)c1,2.01 (active)
17,c1ccc2[nH]c(-c3nc4ccccc4[nH]3)nc2c1,2.1 (active)
18,CC(CCN1CCN=C1N(C)C)c1ccccc1 (centres undefined),0.995 (inactive)
19,CC(=O)Oc1c(C(=O)c2nnc(C)o2)c(=O)n(Cc2ccccc2)c2ccccc12,1.07 (inactive)
20,O=C(NC(=S)Nc1ccccc1C(=O)O)c1ccc(-c2ccc(Br)cc2)o1,0.945 (inactive)
21,Cc1cccc(CN2CCC(CNC(=O)Nc3ccc(F)c(Cl)c3)CC2)c1,1.31 (inactive)

row,SMILES,activation factor
1,N=c1c2c(-c3ccccc3)c(-c3ccccc3)n(Cc3ccccc3)c2ncn1CCCO,1.11 (inactive)
2,COc1cc(CN2CCC(n3nccc3NC(=O)CCCc3ccccc3)CC2)ccc1O,1.47 (inactive)
3,COc1cccc(-c2cccc(NC(=O)C3CCN(C4CCC4)CC3)c2)c1,1.23 (inactive)
4,COC(=O)c1cccc(N(C(=O)CNC(=O)c2cccs2)C(C(=O)NCC2CCCO2)c2ccc(OC)c(OC)c2)c1 (centres undefined),0.951 (inactive)
5,O=C(COc1ccc2c(C(F)(F)F)cc(=O)oc2c1)Nc1ccc2c(c1)OCCO2,1.02 (inactive)
6,CC1=C(C(=O)NC2CC(C)(C)Cc3c2cnn3-c2ccc(C)cc2)OCCO1 (centres undefined),1.1 (inactive)
7,CCCOCC(O)CC(CC)C(=O)NNC(=S)Nc1ccccc1 (centres undefined),2.11 (active)
8,CCCN=C1NC(=O)C(CC(=O)NCCc2ccc(OC)c(OC)c2)S1 (centres undefined),1.04 (inactive)
9,CN1CCc2c(sc3c2c(NCc2ccco2)nc2nnnn23)C1,1.04 (inactive)
10,CCOc1ccccc1N1C(=O)CC(Sc2nccc(C)n2)C1=O (centres undefined),1.29 (inactive)
11,CCCc1ccc(C(=O)COC(=O)CN2C(=O)NC3(CCCCC3C)C2=O)cc1 (centres undefined),1.11 (inactive)
12,COc1ccc(S(=O)(=O)N2CCN(CC(=O)NCC3(N4CCOCC4)CCCCC3)CC2)cc1,0.925 (inactive)
13,C#CCOCCOCCOCCNc1nc(N2CCN(C(=O)CCCCCCCCCCNC(=O)[C@H]([C@@H](C)CC)n3cc(CCCCN=C(N)N)nn3)CC2)nc(N2CCN(C(=O)CCCCCCCCCCNC(=O)[C@H](CO)n3cc(CCCSC)nn3)CC2)n1,2.98 (active)
14,N#Cc1ccccc1CN1C(=O)S/C(=C/c2cccn2-c2cccc(C(=O)O)c2)C1=O,1.06 (inactive)
15,Cc1ccc(NC(=O)CCN2C(=O)c3ccccc3C2=O)cc1C,0.917 (inactive)
16,Cc1cc(C)cc(NC(=O)NC2CCN(CC(=O)Nc3cccc(Cl)c3C)CC2)c1,3.04 (active)
17,Cn1cnnc1SCC(=O)Nc1ccc(N2CCOCC2)cc1,1.03 (inactive)
18,CCn1nc(NC(=O)c2ccco2)c2cc3ccc(C)cc3nc21,1.16 (inactive)
19,Cc1ccc(NC(=O)c2nc[nH]c2C(=O)N[C@@H](CCCCNC(=O)OC(C)(C)C)C(=O)OC(C)(C)C)cc1,1.3 (inactive)
20,C1CC1Cc1noc(CN2CCN(CC3CC3)CC2)n1,1.06 (inactive)
21,CCCCN(CC(=O)NC(C)(C)C)C(=O)C(=O)Nc1ccc2c(c1)OCCO2,1.04 (inactive)

row,SMILES,activation factor
1,CC(C)(C)NC(=O)C(=O)NCc1ccncc1,1.09 (inactive)
2,CCCCCCCCc1c(O)nc(-n2[nH]c(C)c(CCO)c2=O)[nH]c1=O,2.2 (active)
3,CC(=O)NC1C(Oc2ccc(C)cc2)OC2COC(c3ccco3)OC2C1O (centres undefined),1.11 (inactive)
4,COc1cccc2cc(C(C)N(CCCN3CCOCC3)C(=O)Nc3ccc(Cl)cc3)oc12 (centres undefined),1.05 (inactive)
5,Cc1cc(C)cc(N(CC(=O)Nc2c(C)n(C)n(-c3ccccc3)c2=O)S(C)(=O)=O)c1,0.988 (inactive)
6,NS(=O)(=O)c1cccc(NC(=O)COC(=O)c2cc([N+](=O)[O-])ccc2N2CCCC2)c1,0.907 (inactive)
7,C/C(=N\OC(=O)c1ccccc1)c1c(C)nc2cc(C)ccn12,1.06 (inactive)
8,CC(C)c1ccc(NC2CCCN(C(=O)c3ccncc3)C2)cc1 (centres undefined),0.926 (inactive)
9,CCn1cc(CN2CCC(C(=O)Nc3cccc(-c4cccc(Cl)c4)c3)CC2)cn1,1.12 (inactive)
10,O=S(=O)(CCc1nc2ccccc2o1)c1ccc(Cl)cc1,0.959 (inactive)
11,CN1CCN(Cc2c(C(=O)N3CCc4ccccc4C3)nc3ccc(Cl)cn23)CC1,1.33 (inactive)
12,CN(CCc1ccccn1)C(=O)CCC1CCCN(Cc2ccccc2OC(F)F)C1 (centres undefined),1.17 (inactive)
13,NC(=O)COc1ccc(NC(=O)c2ccccc2-c2ccccc2)cc1,2.12 (active)
14,Cc1cccc(NC(=O)c2nc[nH]c2C(=O)NCC(=O)OCc2ccccc2)c1,1.09 (inactive)
15,CCc1ccc(S(=O)(=O)Nc2ccc(C)c(NS(C)(=O)=O)c2)cc1,0.919 (inactive)
16,Oc1ccc(Br)cc1/C=N/Nc1ccccn1,1.22 (inactive)
17,CC(C)NC(=O)NCCCCCCS(C)=O (centres undefined),1.08 (inactive)
18,CC(=O)N1CCN(C(=O)c2cccc(S(=O)(=O)Nc3ccc(C)cc3)c2)CC1,1.16 (inactive)
19,CC(Oc1ccc(F)cc1F)C(=O)/C=C/N(C)C (centres undefined),1.1 (inactive)
20,Oc1cccc(/C=N/Nc2ccc(Cl)nn2)c1O,2.16 (active)
21,CCc1c(C)nc(SCC(=O)NC2CCCC2)[nH]c1=O,1.03 (inactive)
